Bioassay records from PubChem.
MITF inh: MITF inhibitors, primary screen, biochemical, AlphaScreen, human | AlphaScreen MITF homodimerization, bead proximity signal | 650,000 tested, 0.91% active | Microphthalmia-associated transcription factor (Homo sapiens), O75030 | inhibition, % at 2.6 µM; in the data active = inhibition above about 50%
GPR151 activ: activators of human GPR151, primary screen, cell-based, PathHunter beta-arrestin, luminescence; PathHunter beta-arrestin GPR151 cells; activation, % at 11.2 µM; 650,000 tested, 1% active; in the data active = activation above about 4.9%
Target sequence (Q8TDV0 whole entry, looked up): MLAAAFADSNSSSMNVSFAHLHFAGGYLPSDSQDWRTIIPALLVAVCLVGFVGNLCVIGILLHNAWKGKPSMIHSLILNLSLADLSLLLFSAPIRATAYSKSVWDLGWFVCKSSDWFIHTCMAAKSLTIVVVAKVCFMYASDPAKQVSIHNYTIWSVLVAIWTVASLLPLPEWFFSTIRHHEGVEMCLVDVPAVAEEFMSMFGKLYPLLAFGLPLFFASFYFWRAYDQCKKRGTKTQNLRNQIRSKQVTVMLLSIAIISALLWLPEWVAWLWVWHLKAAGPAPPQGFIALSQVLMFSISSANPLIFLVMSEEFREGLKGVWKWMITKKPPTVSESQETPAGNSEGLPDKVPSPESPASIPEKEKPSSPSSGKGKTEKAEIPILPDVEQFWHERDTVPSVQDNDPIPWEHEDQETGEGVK
TEAD-YAP inh: TEAD-YAP interaction inhibition, primary screen, TEAD-YAP interaction inhibitor project, luminescence, HEK-TIYL cells | 640,000 tested, 1.4% active | inhibition, % at 9.12 µM | AID 1259422, 2018 | TEAD-Gal4/YAP UAS-luciferase luminescence; in the data active = inhibition above about 32%
FBW7 act: FBW7 E3 ligase activators, primary screen, biochemical, AlphaScreen, human; normalized activity (activation), % at 26.1 µM; AID 1259310, 2017; AlphaScreen FBW7–phospho-cyclin E peptide binding, activator screen; F-box/WD repeat-containing protein 7 (Homo sapiens), Q969H0; 650,000 tested, 0.13% active; in the data active = normalized activity above about 1.9%;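 also: purified mutant Fbw7 with reduced substrate affinity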
Large screens that a line does not name were inactive; ! = repeats disagree. Shown are actives, neighbours in structure and some others; about 3.4% of the full set was active somewhere.

COc1cc(C(=O)Oc2ccc3c(=O)c(Oc4ccc(C(C)(C)C)cc4)coc3c2)cc(OC)c1OC	TEAD-YAP inh 80
Cc1cc(C)nc(NS(=O)(=O)c2ccc(Nc3ncnc(N)c3[N+](=O)[O-])cc2)n1	none
Cc1ccccc1NC(=O)C(=O)NCC1CCCN1S(=O)(=O)c1ccccc1 (centres undefined)	none
O=S(=O)(Nc1ccc(F)cc1)c1ccc(Br)s1	none
COc1ccccc1C(=O)Nc1ccc2nc(SCC(=O)NCCOc3ccccc3)sc2c1	TEAD-YAP inh 53
O=C(N/N=C/c1ccccc1[N+](=O)[O-])c1ccccc1[N+](=O)[O-]	none
COc1cccc(N2CCN(C(=O)c3ccc4nc(-c5ccc(OC)c(OC)c5)c(-c5ccc(OC)c(OC)c5)nc4c3)CC2)c1	none
C1=C(N2CCCC2)CCCC1=[N+]1CCCC1	TEAD-YAP inh 42
CN(C)c1ccc(C(=O)OCC(=O)NC(=O)Nc2ccc3c(c2)OCCO3)cc1	none
CC(C)Nc1nc(Cl)nc(Nc2nc(-c3ccccc3)cs2)n1	none
O=C(Nc1nc2ccc(C(=O)N3CCOCC3)cc2s1)c1cccs1	TEAD-YAP inh 42
CCc1ccc(N2CC(C(=O)NCC(C)(C)CNC(=O)C3CC(=O)N(c4ccc(CC)cc4)C3)CC2=O)cc1 (centres undefined)	FBW7 act 4.5
C=CCNC(=O)/C(C#N)=C/c1c(Oc2ccccc2C)nc2c(C)cccn2c1=O	TEAD-YAP inh 41
CSc1ccccc1C(=O)Nc1sc2c(c1C#N)CCN(C(C)=O)C2	TEAD-YAP inh 45.9
CC(C)CCN1C(=O)c2ccc(C(=O)Nc3cc(Cl)ccc3C(=O)O)cc2C1=O	none
Cc1cc(NNC(=O)c2ccccc2Cl)c2cccc(C)c2n1	TEAD-YAP inh 40.0
COc1ccc(C(=O)Nc2cccc(C)c2)cc1	TEAD-YAP inh 66.3
CCC1CCCCN1S(=O)(=O)c1ccc(OC)cc1 (centres undefined)	none
COc1ccc(N=c2oc3cc(O)ccc3cc2-c2nc(-c3ccc(Br)cc3)cs2)cc1	none
CCOC(=O)c1sc2nc3c(c(-c4ccco4)c2c1N)CCCC3	none
COc1cccc(C(=O)Nc2cc(C)on2)c1	none
COc1ccc2nc(SCC(=O)Nc3cc(Cl)ccc3OC)[nH]c2c1	none
Nc1ncc(-c2ccc(C(F)(F)F)nc2)cc1-c1ccc(C(F)(F)F)nc1	none (no result: MITF inh, TEAD-YAP inh, FBW7 act)
Cc1cc(C(=O)N/N=C/c2cc([N+](=O)[O-])ccc2O)n[nH]1	MITF inh 59
CCOc1cc(/C=C2\C(=O)N(c3cccc(C(=O)O)c3)N=C2C)cc(Cl)c1OC	MITF inh 61
CCCCCCCc1c2c(C)c(C(=O)OCC)nc-2cc2n1C(C)C(C)=C2C (centres undefined)	none
O=C(NC1CCCCC1)N1CCC(c2nc3c(nnn3Cc3ccccc3)c(=O)[nH]2)CC1	TEAD-YAP inh 44
COc1nn(C)cc1C(=O)N1CCCC(C(=O)N2CCN(c3cccc(Cl)c3)CC2)C1 (centres undefined)	TEAD-YAP inh 42
COc1cccc(CNC(=O)c2cnc3ccc(-c4cn[nH]c4)cn23)c1	TEAD-YAP inh 88.3
Cc1cccc(OCC(=O)NCc2cccnc2)c1	none
CCN(CC)c1ccc(C(=O)Nc2cc(C(=O)N3CCOCC3)ccc2N2CC3CC(C2)c2cccc(=O)n2C3)cc1 (centres undefined)	TEAD-YAP inh 69
COc1cc(C)ccc1OCCCOc1ccccc1C(=O)O	TEAD-YAP inh 37
CN(C)CCN(C)Cc1ccc(O)c([N+](=O)[O-])c1	none
CCOC(=O)C1=C(C)Nc2ncnn2C1c1ccc(OC)c([N+](=O)[O-])c1 (centres undefined)	none
O=[N+]([O-])c1ccc(N2N=C(c3ccccc3)CC2c2ccccc2)cc1 (centres undefined)	none
O=C(NCc1cccnc1)c1ccc(Cl)c(NC2=NC3CS(=O)(=O)CC3S2)c1 (centres undefined)	none
C=CCNC(=O)c1c(-c2ccccc2)nc2cc(C)ccn12	FBW7 act 1.9
Nc1nonc1OCc1ccc2c(c1)OCO2	none
O=C1CCCN1CCCNc1ccnc(N2CCOCC2)n1	none
COc1ccc2c(c1)C(=O)CC(c1ccccc1Cl)O2 (centres undefined)	none
COC(=O)c1cccc(OCC(O)Cn2c(C)nc3ccccc32)c1 (centres undefined)	TEAD-YAP inh 39
COC(=O)COc1ccc(/C=C2\Oc3cc(OC)ccc3C2=O)cc1OC	none
Cc1cc(C)c2sc(NC(=O)c3cc4ccccc4o3)nc2n1	none
NCC(=O)N1CCC(C(=O)Nc2nc3ccc(-c4ccncc4)cc3s2)CC1	TEAD-YAP inh 38
Cc1ccc(C(=O)N2CCN(c3ccc([N+](=O)[O-])cc3)CC2)c(Cl)c1	TEAD-YAP inh 35
Cc1c(C(=O)OC(C)C)[nH]c2c1C(=O)CC(c1ccccc1)C2 (centres undefined)	TEAD-YAP inh 51
O=C(NCc1ccccc1)C(=Cc1cccc(O)c1)C(=O)NCc1ccccc1	TEAD-YAP inh 35
O=C(Nc1ccc2c(c1)Cc1ccccc1-2)c1cc(Cl)ccc1Cl	none
O=C(c1ccc(S(=O)(=O)c2ccc(F)cc2)c([N+](=O)[O-])c1)N1CCCCCC1	TEAD-YAP inh 34
CCCCOc1c(Br)cc(C2NC(=O)NC(C)=C2C(=O)OC)cc1OC (centres undefined)	TEAD-YAP inh 35.0
CCOc1ccccc1-n1c(=S)sc2c(=O)n(-c3ccccc3)c(SCC(=O)O)nc21	none
O=[N+]([O-])c1ccc(N2CCCC2)cc1NCc1ccco1	none
CCN(CC)c1nc(NCCc2ccc(O)cc2)nc(N2CCN(c3ccccn3)CC2)n1	none
CC(C)OCc1cc(CN2CCOCC2)c(O)c2ncccc12	MITF inh 94
O=C(CSc1nnnn1C1CC2CCC1C2)Nc1ccnc2ccccc12 (centres undefined)	TEAD-YAP inh 61.2
CC(=O)c1cccc(-c2nc(NCc3nc4ccccc4[nH]3)c3ncn(-c4ccsc4)c3n2)c1	TEAD-YAP inh 69
Cc1cccc(C(=O)Nc2cc(C)nn2-c2nc(C)cc(=O)[nH]2)c1	none
CN(CCc1ccccn1)C1CC(=O)N(c2ccccc2)C1=O (centres undefined)	none
C#CCOc1ccccc1CCCCCC(=O)O	none (no result: TEAD-YAP inh, FBW7 act)
OCc1ccccc1-c1cnc2c(Nc3ccc4[nH]ccc4c3)nccn12	TEAD-YAP inh 93
Fc1ccc(CC2NCCn3cccc32)cc1 (centres undefined)	none
CN1CCCCC1C(=O)N/N=C/c1ccc([N+](=O)[O-])cc1 (centres undefined)	none
COC(=O)c1cc(OC)c(OC)cc1NC(=S)NC(=O)c1ccccc1	TEAD-YAP inh 33
CCOC(=O)c1c(NC(=O)CSc2nnc(CNC(=O)c3ccc(C)c([N+](=O)[O-])c3)n2-c2cccc(C)c2)sc2c1CCC2	none
O=[N+]([O-])c1nn(-c2ccc(Cl)cc2)n(O)c1=Nc1ccccc1	TEAD-YAP inh 62
S=C1NC2(CCCCC2)Oc2ccccc21	none
CCN(CC(=O)Nc1ccc(F)cc1Cl)CC(=O)NC(C)C	none
c1cnc(Nc2nc(NC3CC3)c3ncn(-c4ccsc4)c3n2)cn1	TEAD-YAP inh 34
COc1ccc2c(c1)C(=O)NC2CC(=O)NC1(c2ccccc2OC)CCCC1 (centres undefined)	TEAD-YAP inh 48.9
